This is an account of results in PubChem BioAssay AID1529 (NMMLSC, 2009).

Structures are written as SMILES. Among all 290,000 compounds or so, about 4,200 (1.4%) were called active. The sample holds actives, similar compounds and a random draw of the others, so the mix is not that of the screen. A number with no mark means an inactive call.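 How the source made its calls: active means binding response more than 3 SD above or below the average of its plate-row segment, actives on both sides; inconclusive means wells at one plate position flagged as instrument error; inactive means the rest.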

The target in the test is Mitogen-activated protein kinase kinase kinase 3 (Homo sapiens) (UniProt Q99759). The test is described as follows: modulators of MEKK3-MEK5 PB1 binding, primary screen, biochemical, wildtype MEKK3, multiplex bead flow cytometry, Alexa488-MEK5 (AID 1529).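 Further: Alexa488 bead fluorescence after subtracting the streptavidin-only scavenger bead signal.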 The settings on record: bead-based flow cytometry, Alexa488-MEK5 binding to MEKK3; at 10 µM; actives lie on both sides; 0 = blocked by unlabeled MEK5, 100 = vehicle.
Chain of Mitogen-activated protein kinase kinase kinase 3 (Homo sapiens) (Q99759 whole entry, looked up): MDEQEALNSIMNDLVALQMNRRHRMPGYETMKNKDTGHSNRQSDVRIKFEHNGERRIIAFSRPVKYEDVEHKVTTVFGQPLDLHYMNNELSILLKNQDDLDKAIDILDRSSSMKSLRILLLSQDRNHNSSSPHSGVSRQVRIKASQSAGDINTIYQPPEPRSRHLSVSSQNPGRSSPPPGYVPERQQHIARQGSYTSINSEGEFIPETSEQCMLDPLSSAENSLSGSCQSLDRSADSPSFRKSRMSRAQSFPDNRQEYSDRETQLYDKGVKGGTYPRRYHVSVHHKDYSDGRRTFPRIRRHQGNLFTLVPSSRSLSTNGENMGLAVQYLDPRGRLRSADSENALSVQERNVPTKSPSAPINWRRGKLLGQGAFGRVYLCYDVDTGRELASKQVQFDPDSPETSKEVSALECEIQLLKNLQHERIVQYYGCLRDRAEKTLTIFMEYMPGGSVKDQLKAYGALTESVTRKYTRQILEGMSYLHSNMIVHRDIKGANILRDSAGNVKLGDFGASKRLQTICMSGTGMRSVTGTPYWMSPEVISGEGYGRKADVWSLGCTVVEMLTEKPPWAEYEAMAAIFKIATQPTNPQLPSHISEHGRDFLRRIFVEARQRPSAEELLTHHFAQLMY
As for `Cc1ccc2nc(Nc3ncc4c(n3)CC(C)(C)CC4=O)nc(C)c2c1`, the binding response (% of control) is 102%.
The value for `COC(=O)c1cc(NC(=O)c2ccco2)ccc1N1CCOCC1` was 95%; that for `O=C(c1ccc(Br)o1)N(c1ccccn1)C1CCCCC1` was 131% (active).
The value for `COc1ccc(-c2noc(COc3ccc(Cl)c(C)c3)n2)cc1` was 102%; that for `COc1ccc(N(CC(=O)N2CCCCCC2)S(=O)(=O)c2ccccc2)cc1` was 102%.
For `CC(C)CNS(=O)(=O)c1ccc(CCC(=O)NCc2ccc(Cl)cc2)cc1` the value was 96%; for `Cc1cc(C)cc(C(=O)NC(=S)Nc2ccc3[nH]c(=O)[nH]c3c2)c1`, 105%.
On to `Cc1nc(-c2ccccc2)sc1C1(C)CC(c2cccnc2)=NO1` (configuration not stated), for which the binding response (% of control) is 104%.
For `CCC(CC)c1nnc(NC(=O)C2CCN(C(=O)c3ccco3)CC2)s1` the value was 102%; for `O=C(Nc1ccc(S(=O)(=O)Nc2ccccn2)cc1)c1ccccc1`, 97%; for `CC(=O)N(C)c1ccc(NC(=O)C(F)(F)F)cc1`, 2% [inhibitor] (active).
For `C=CCOc1ccc(/C=C2/C(=O)ON=C2C)cc1OCC` the value was 104%.
As to `O=C(O)/C=C\C(=O)Nc1ccc(OCc2ccccc2)cc1`, the binding response (% of control) was 130% (active).
On to `COc1cccc(NC(=O)CN(C)C(=O)Cc2ccc(Cl)cc2Cl)c1`, for which the binding response (% of control) is 106%.
Take `CC(C)C(=O)N1c2ccccc2NC2=C(C(=O)CCC2)C1c1ccc(N(C)C)cc1` (configuration not stated): the binding response (% of control) is 129% (active).
For `C=CCSc1nnc(N2C(=O)C(O)=C(C(=O)c3ccco3)C2c2ccc(F)cc2)s1` (configuration not stated) the value was 101%; for `COC(=O)C1(CCSC)NC(c2ccc(OC)cc2OC)C2C(=O)N(c3cccc(C(C)=O)c3)C(=O)C21` (configuration not stated), 101%; for `CN(C)CCCN(C(=O)COc1ccccc1)c1nc2c(Cl)cccc2s1`, 35% [inhibitor] (active).
The value for `CC(=O)c1c(C)oc2ccc(NS(=O)(=O)c3ccccc3)cc12` was 101%.
As to `COc1ccc2[nH]c(=O)c(CN(Cc3cccnc3)S(=O)(=O)c3ccccc3F)cc2c1`, the binding response (% of control) was 100%.
For `O=[N+]([O-])c1ccccc1NCc1ccccc1Cl` the value was 66%; for `CCOC(=O)c1ccc(Nc2cc3ccccc3c(=O)[nH]2)cc1`, 100%; for `C#CC(C)(C)NC(=O)c1cnc(-c2ccccc2)nc1-c1ccccc1`, 105%.
On to `Cc1ccc(S(=O)(=O)N(C)CC(=O)OCC(=O)Nc2ccccc2)cc1`, for which the binding response (% of control) was 94%.
The value for `CCOC(=O)CSc1nnc(CNc2nc(-c3ccccc3)cs2)n1C` was 92%; that for `COC(=O)CCNC(=O)c1ccc2[nH]c(C)c(C)c2c1` was 102%.
`O=C1C=CC(=O)N1c1ccc(N2CCCCC2)cc1`: the binding response (% of control) was 49% [inhibitor] (active).
The value for `Cc1ccc(S(=O)(=O)N[C@@H](Cc2ccccc2)C(=O)N2CCC(C(=O)N[C@H](C(=O)O)C(C)O)CC2)cc1` (some centres not stated) was 107%; that for `COc1ccc2nc(C)cc(Nc3cccc(C(=O)O)c3)c2c1` was 106%; that for `CCOC(=O)c1cc2c(nc1NC(=S)Nc1ccccc1)CC(C)(CC)OC2` (configuration not stated) was 128% (active).
The value for `COc1ccccc1NC(=S)N1CCN(C(c2ccccc2)c2ccccc2)CC1` was 102%.
For `COc1cc(C2C3=C(CCCC3=O)OC3=C2C(=O)CCC3)ccc1OCC(=O)Nc1ccccc1` the value was 100%; for `CC(NCC(=O)Nc1cc(Cl)cc(Cl)c1)c1ccccc1` (configuration not stated), 100%; for `Clc1ccc(-n2nnnc2-c2cnc(-c3ccccn3)nc2-c2cccs2)cc1`, 100%.
Take `O=C(COC(=O)c1ccc(N2CCCC2=O)cc1)c1ccc(OC(F)F)cc1`: the binding response (% of control) is 1% [inhibitor] (active).
The value for `O=c1cc(N2CCN(Cc3ccccc3)CC2)c(-c2ccccc2)n[nH]1` was 101%.
In the case of `CN1C(=O)/C(=C\c2ccc(-c3ccccc3)o2)SC1=S`, the binding response (% of control) is 46% [inhibitor] (active).
Consider `CC1(C)Cc2cccc(OCC(N)=O)c2O1`, for which the binding response (% of control) was 100%.
For `NC(=O)C1CCN(C(=O)CC2C(=O)NCCN2Cc2cccc(Oc3ccccc3)c2)CC1` (configuration not stated) the value was 101%; for `COc1ccc(/C=N/N=C2/C(=O)Nc3ccccc32)cc1O`, 100%; for `Cc1ccc(CN(C)Cc2cc(=O)oc3cc(C)c(Cl)cc23)cc1`, 109%.
For `COc1cc(/C=N/NC(=O)CNC(=O)c2ccncc2)ccc1OC(C)=O` the value was 105%; for `Cc1nc2nc[nH]n2c(=O)c1C/C=C/c1ccccc1`, 84%; for `COc1ccccc1Cc1nc(-c2ccc(C)cc2)no1`, 101%.
With `O=c1c(/C=N/O)coc2ccc(Cl)cc12`, the binding response (% of control) was 48% [inhibitor] (active).
For `Cc1cccnc1NC(=O)Cn1c(=O)oc2ccccc21`, the binding response (% of control) was 103%.
In the case of `Cc1ccc(NC(=O)C2CCN(S(=O)(=O)c3ccc4c(c3)NC(=O)CO4)CC2)cc1C`, the binding response (% of control) was 106%.
